In the library only some 10% were active in any assay of this set; here they are far more common.
NIH3T3 tox – kills NIH 3T3 cells | NIH 3T3 viability, CellTiter-Glo ATP luminescence, 48-72 h | Potency, µM (titrated, usually from 96.7 µM), for inactives: at the highest dose activity change, negative = cytotoxicity, hits mostly inhibitors | actives 4.3% (n = 94,000) | AID 1345082; further: nearly all actives have a fitted effect of over 55% in size
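ATP-dependent luminescence (CellTiter-Glo) served as the viability signal for NIH 3T3 cells treated with compound for 48 or 72 hr at 37 °C.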
GPT2 inhibitor – GPT2 alanine aminotransferase inhibition | Q8TD30 | Recombinant GPT2, coupled pyruvate oxidase/HRP Amplex Red fluorescence | Potency, µM (highest dose often 57.7 µM), for inactives: at the top dose activity change, negative = inhibition, actives largely listed as inhibitors | actives 0.25% (n = 100,000); further: nearly all actives have a fitted effect of over 60% in size
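GPT2 10ng/uL, a-KG 250uM, L-Ala 2mM, HEPES pH7.5 + 0.0001% Tween; 30 min RT. Then Amplex mix (PO/HRP/ThPP), 30 min RT dark, fluorescence. AOA 50uM used as positive control.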
Luciferase inh – inhibitors of firefly (Photinus pyralis) luciferase; actives 2.5% (n = 76,000); purified P. pyralis luciferase, luminescence, biochemical; Potency, µM (top dose mostly 115 µM), usual class: inhibitors; further: nearly all actives have a fitted effect of over 65% in size
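Cell-free enzyme assay, 10nM P. pyralis luciferase, luciferin and ATP each at 10uM. Inhibition profiled over a 6-point titration, read as luminescence.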
NPR1 antag – human Npr1 receptor antagonism | HEK293 hNpr1 GloSensor cGMP, ANP-stimulated luminescence | Potency, µM (highest dose often 46.3 µM), inactives show at the top dose activity change, negative = inhibition, hits mostly inhibitors | actives 1.6% (n = 76,000) | AID 1347048; calls by dose curve; further: nearly all actives have a fitted effect of over 60% in size
Target sequence (P16066 whole entry, looked up): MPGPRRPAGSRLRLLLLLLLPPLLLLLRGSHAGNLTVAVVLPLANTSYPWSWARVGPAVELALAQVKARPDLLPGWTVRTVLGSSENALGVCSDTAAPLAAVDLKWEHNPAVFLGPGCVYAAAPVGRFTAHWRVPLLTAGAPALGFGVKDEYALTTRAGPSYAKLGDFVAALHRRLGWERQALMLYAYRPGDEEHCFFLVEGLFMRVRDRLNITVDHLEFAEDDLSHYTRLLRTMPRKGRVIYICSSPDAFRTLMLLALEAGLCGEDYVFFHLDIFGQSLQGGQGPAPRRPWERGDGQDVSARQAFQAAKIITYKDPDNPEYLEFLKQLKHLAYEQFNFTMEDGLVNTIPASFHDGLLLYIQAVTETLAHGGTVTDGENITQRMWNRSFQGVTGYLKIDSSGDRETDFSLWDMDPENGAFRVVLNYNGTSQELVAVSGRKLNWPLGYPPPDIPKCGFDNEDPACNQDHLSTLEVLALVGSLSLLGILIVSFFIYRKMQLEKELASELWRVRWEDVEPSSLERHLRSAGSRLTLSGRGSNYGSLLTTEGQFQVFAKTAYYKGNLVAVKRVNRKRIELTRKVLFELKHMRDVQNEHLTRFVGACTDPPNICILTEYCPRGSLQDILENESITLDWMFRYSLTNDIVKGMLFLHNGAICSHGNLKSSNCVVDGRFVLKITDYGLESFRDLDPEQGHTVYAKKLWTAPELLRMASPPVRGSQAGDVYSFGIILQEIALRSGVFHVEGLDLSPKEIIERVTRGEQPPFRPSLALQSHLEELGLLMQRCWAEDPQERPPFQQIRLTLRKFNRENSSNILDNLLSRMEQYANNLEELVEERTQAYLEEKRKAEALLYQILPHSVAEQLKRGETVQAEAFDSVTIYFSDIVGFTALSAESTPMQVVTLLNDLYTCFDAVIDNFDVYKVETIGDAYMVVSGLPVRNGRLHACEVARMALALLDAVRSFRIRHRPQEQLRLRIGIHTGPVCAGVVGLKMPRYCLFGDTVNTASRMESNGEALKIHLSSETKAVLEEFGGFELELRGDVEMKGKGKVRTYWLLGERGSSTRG
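HEK293 cells stably expressing human Npr1 and cGMP GloSensor pGS-40F, loaded 2 h with 2% GloSensor reagent, given compound 30 min at room temperature. Luminescence read before and 20 min after 0.1 nM hNppA.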
HEK293 tox – kills HEK 293 cells; HEK 293 viability, ATP luminescence (CellTiter-Glo), 48-72 h; Potency, µM (doses to about 115 µM), for the others: at the highest dose activity change, negative = cytotoxicity, hits mostly inhibitors; actives 6.6% (n = 94,000); AID 1345083; further: nearly all actives have a fitted effect of over 60% in size
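250 HEK 293 cells/well; compound by pintool; incubated 48 or 72 hr at 37 degree Celsius; CellTiter-Glo added, 10 min RT, luminescence imaged.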
The depositor's hits bear a star; ! = not confirmed by another sample; [ ] = dose if it differs, or a comment. Unless noted, the call rests on the fitted dose curve; in most records, active means well fitted curve in the direction sought with a large enough effect; inconclusive means small, poorly fitted or top-dose-only effect, or another doubt; inactive means no such curve, though single readings can be large; an effect the other way counts as inactive or inconclusive. On the % scale 0 is the no-effect control and ±100 the full control effect; potency means the concentration at half of the fitted maximal effect.

Results for COc1ccc(-c2cc(-c3ccncc3)cn3cncc23)cc1 ?
NIH3T3 tox: 35µM*; GPT2 inhibitor: 0%[88.5 µM]; Luciferase inh: inactive; NPR1 antag: 4%[70.6 µM]; HEK293 tox: inconclusive

What do the screens show for `COc1cccc(-c2cccc(C(=O)N3CCCC3C(=O)N3CCN(C(C)=O)CC3)c2)c1` (centres undefined)?
NIH3T3 tox: -21%; GPT2 inhibitor: -4%; HEK293 tox: inactive

Results for CCn1c(CN2CCN(c3nc4ccccc4s3)CC2)nnc1C1CC(N)C1 (centres undefined) ?
NIH3T3 tox: -1%; GPT2 inhibitor: inactive; Luciferase inh: inactive; NPR1 antag: 4%; HEK293 tox: -11%

Results for COc1ccc(F)cc1-c1ccc(CN2CCC(NC(=O)Nc3ccc(C)c(F)c3)C2)cc1 (centres undefined) ?
NIH3T3 tox: 16µM*; HEK293 tox: 25µM*

What do the screens show for `COCCNc1nc(-c2c(C)noc2C)cc2cc(CO)oc12`?
NIH3T3 tox: inconclusive; GPT2 inhibitor: 1%[88.5 µM]; Luciferase inh: inactive; NPR1 antag: 4%[70.6 µM]; HEK293 tox: -15%[172 µM]

How did CN1CC(=O)N(c2ccccc2F)Cc2c(NCCc3ccccc3)ncnc21 do in these assays?
NIH3T3 tox: inconclusive; GPT2 inhibitor: inconclusive; Luciferase inh: inactive; NPR1 antag: 0%; HEK293 tox: 45µM*

Results for CN(C)c1ccc(NC(=O)CCn2ccn3nc4c(c3c2=O)CCCC4)cc1 ?
NIH3T3 tox: -26%; GPT2 inhibitor: inconclusive; Luciferase inh: 40µM*; NPR1 antag: -1%; HEK293 tox: inconclusive

What do the screens show for `O=C(NC1CCCc2c1[nH]c1c(Cl)cccc21)c1ccncc1` (centres undefined)?
NIH3T3 tox: -22%; GPT2 inhibitor: -7%; Luciferase inh: inactive; NPR1 antag: -15%; HEK293 tox: -27%

How did CCCc1noc(-c2ccn3c(CNC(=O)c4ccc(C)c(F)c4)nnc3c2)n1 do in these assays?
NIH3T3 tox: -20%; GPT2 inhibitor: inactive; Luciferase inh: inactive; NPR1 antag: 7%; HEK293 tox: 1%

How did COc1ccc([C@H]2C[C@@H](O)[C@@H](O)[C@@H]2NS(=O)(=O)c2ccc(C(F)(F)F)cc2)cc1 do in these assays?
NIH3T3 tox: -28%[174 µM]; GPT2 inhibitor: 2%[88.5 µM]; Luciferase inh: inactive; NPR1 antag: 2%[70.6 µM]; HEK293 tox: 100µM*

Results for Cc1ccc(Nc2ccnc(N3CCC(C(=O)NCC4CCCCCC4)CC3)n2)cc1 ?
NIH3T3 tox: 18µM*; GPT2 inhibitor: -7%; HEK293 tox: inconclusive

Results for COc1ncc(-c2ccnc(-c3nnc(C)n3CCc3ccccc3)c2)cn1 ?
NIH3T3 tox: 100µM*; GPT2 inhibitor: 4%[88.5 µM]; Luciferase inh: inactive; NPR1 antag: 5%[70.6 µM]; HEK293 tox: -5%[172 µM]

What do the screens show for `COc1cc(Cl)ccc1C(=O)NC1CCN(c2cc(-c3ccc(F)cc3)[nH]n2)CC1`?
NIH3T3 tox: 35µM*; GPT2 inhibitor: -4%; Luciferase inh: inactive; NPR1 antag: -4%; HEK293 tox: inconclusive

How did O=C(NC1CCCN(c2cc(-c3ccccc3)[nH]n2)C1)c1ccc2nc[nH]c2c1 (centres undefined) do in these assays?
NIH3T3 tox: -6%; GPT2 inhibitor: -22%; Luciferase inh: 32µM*; NPR1 antag: 2%; HEK293 tox: -12%

Results for CN1CCOc2c(C(=O)NCCc3ccccc3)cc(N3CCOCC3)cc21 ?
NIH3T3 tox: -26%[138 µM]; GPT2 inhibitor: inconclusive; Luciferase inh: inactive; NPR1 antag: 0%[70.6 µM]; HEK293 tox: inconclusive

Results for CC(C)S(=O)(=O)c1ccc2nccc(Nc3ccc4scnc4c3)c2c1 ?
GPT2 inhibitor: 1%

How did COc1ccc(-n2nc(C)c([C@@H]3C=C[C@@H](NCc4ccc(C(C)C)cc4)C3)c2C)cc1 do in these assays?
NIH3T3 tox: 32µM*; GPT2 inhibitor: 1%[88.5 µM]; Luciferase inh: 25µM*; NPR1 antag: inconclusive; HEK293 tox: 32µM*

What do the screens show for `CN1CC2(CCN(C3CCCC3)CC2)CC1C(=O)N1CCOCC1` (centres undefined)?
NIH3T3 tox: -25%; GPT2 inhibitor: inconclusive; HEK293 tox: -20%

Results for Cc1cccc(N2CCN(C(=O)CCn3ccn4nc5c(c4c3=O)CCCC5)CC2)c1 ?
NIH3T3 tox: -16%; GPT2 inhibitor: inactive; Luciferase inh: inactive; NPR1 antag: -1%; HEK293 tox: inconclusive

How did O=C(NC1CCCCC1)c1ccc2nnc(-c3cccc(C(F)(F)F)c3)n2c1 do in these assays?
NIH3T3 tox: inconclusive; GPT2 inhibitor: inconclusive; HEK293 tox: 32µM*

How did O=C(NCc1ccccc1)c1ccc2nnc(-c3cc(C(F)(F)F)cc(C(F)(F)F)c3)n2c1 do in these assays?
NIH3T3 tox: inconclusive; GPT2 inhibitor: 4%; HEK293 tox: 40µM*

How did O=C(c1cc2n(n1)CC(c1ccc(Cl)cc1)OC2)N1CCN(c2ccccc2)CC1 (centres undefined) do in these assays?
NIH3T3 tox: inconclusive; GPT2 inhibitor: 1%; Luciferase inh: inactive; NPR1 antag: 20µM*; HEK293 tox: inconclusive

How did Cn1ncc2c(C(=O)NCc3cccc(Cl)c3)cc(-c3ccc(F)cc3)nc21 do in these assays?
NIH3T3 tox: inconclusive; GPT2 inhibitor: inactive; HEK293 tox: 35µM*

Results for O=C(NCCCc1ccccc1)c1n[nH]c2c1CN(C(=O)c1ccc3c(c1)OCO3)CC2 ?
NIH3T3 tox: 35µM*; GPT2 inhibitor: inconclusive; HEK293 tox: inconclusive

What do the screens show for `O=C1COc2ccc(-c3ccsc3)nc2CN1`?
NIH3T3 tox: inconclusive; GPT2 inhibitor: 0%[88.5 µM]; Luciferase inh: inactive; NPR1 antag: -6%[70.6 µM]; HEK293 tox: -23%[230 µM]

Results for Cc1noc(C)c1-c1cc2cc(CO)oc2c(NCc2cccc(F)c2)n1 ?
NIH3T3 tox: 25µM*; GPT2 inhibitor: -10%[88.5 µM]; Luciferase inh: inactive; NPR1 antag: -16%[70.6 µM]; HEK293 tox: inconclusive

Results for CCOC(=O)c1ccc(N2CCN(C(=O)C3=CC(C)(C)COc4ccc(OC)cc43)CC2)cc1 ?
NIH3T3 tox: inconclusive; HEK293 tox: 35µM*
